Screening data as filed in PubChem BioAssay.
MITF act – increases MITF-driven TRPM1 promoter luciferase signal; AID 588334; 0.75% of 300,000 active; activation, % at 12.5 µM; SK-MEL-5 TRPM1-promoter luciferase, 24 h; % of positive control, neutral wells = 0;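 active = mean activation of at least 80% with every replicate also reaching 80%; inconclusive = mean reaches 80% but some replicate falls short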;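 also: 0% = neutral control wells and 100% = parthenolide positive control wells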
LMP1 NFkB inh – reduces LMP1-driven NF-kappaB luciferase signal | LMP1-induced NF-kappaB luciferase reporter cells, luminescence | inhibition, % at 12.5 µM | 0.69% of 350,000 active; in the data active = inhibition above about 41%; inconclusive = no clear call, values can overlap the other calls;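 also: 0% = neutral control wells and 100% = reference inhibitor control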
TWEAK Fn14 block – inhibitors of TWEAK-Fn14 interaction signaling | TWEAK-stimulated Fn14 reporter cells, luciferase luminescence, 8 h | inhibition, % at 10 µM | 2% of 360,000 active | AID 1159606; in the data active = inhibition above about 50%
LGR2 inh – Drosophila LGR2 receptor signaling inhibition; HEK293 LGR2, CRE-luciferase, bursicon-stimulated, 4 h; inhibition, % at 9.99 µM; 0.35% of 380,000 active;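 active = drop in luminescence signal, shown as inhibition above about 50% in the replicate tests, limit read from the data, passing the limit was not always enough; inconclusive = probably only some replicates passing the limit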;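 also: agonist challenge used bursicon conditioned medium at about half maximal strength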
TROY signal inh – inhibitors of TROY-dependent NF-kB signaling | inhibition, % at 10 µM | 0.98% of 360,000 active | Q293 LMP1-TROYcd NF-kB luciferase reporter, 4 h;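 active = compounds whose plate-normalised and pattern-corrected inhibition of the luciferase reporter signal at the single screening dose is 50% or more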
TRPM1 prom inh – inhibitors of MITF-driven TRPM1 promoter in melanoma cells; SK-MEL-5 TRPM1 promoter luciferase, 24 h; inhibition, % at 12.5 µM; 0.83% of 330,000 active;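 active = mean inhibition across replicates of 60% or more, whatever share of single replicates reaches that level; inconclusive = some that reach 60%, reason not given; inactive = mean inhibition across replicates below 60%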
An asterisk follows results filed as active; ? = inconclusive; nt = no result shown. In the library only some 3% were active in any assay of this set; here they are far more common.

SMILES | MITF act | LMP1 NFkB inh | TWEAK Fn14 block | LGR2 inh | TROY signal inh | TRPM1 prom inh
CCCN1C[C@H](C)[C@@H](OC)CN(C)C(=O)c2cc(NC(=O)Nc3ccccc3F)ccc2OC[C@H]1C | nt | nt | nt | -12.5 | nt | nt
O=C(NC1CCCCC1)c1cc(-c2ccc(F)cc2)on1 | nt | -19.0 | -15.5 | -28.5 | -55.9 | -93.8
Cc1cccc2c(N=NC(=O)C(C)n3cnc4ccccc4c3=O)c(O)[nH]c12 (centres undefined) | -11.8 | -0.9 | -13.6 | 4.0 | 16.0 | 14.4
CC(C)c1ccc(/C=C/C(=O)Nc2nc3ccc([N+](=O)[O-])cc3s2)cc1 | nt | -5.3 | -9.9 | nt | -18.8 | 28.8
CC=Cc1ccc2n(c1=O)C[C@H]1[C@H](CO)[C@@H](C(=O)NCCC)[C@@H]2N1Cc1nccs1 (mixture of isomers) | nt | nt | nt | -9.7 | nt | nt
Cc1noc(C)c1S(=O)(=O)N(C)C[C@@H]1Oc2c(NS(=O)(=O)c3cn(C)cn3)cccc2C(=O)N([C@@H](C)CO)C[C@@H]1C | nt | nt | nt | 3.3 | nt | nt
O=C(OCn1ncc(Cl)c(Cl)c1=O)c1cccc(C(F)(F)F)c1 | -92.3 | 0.1 | 97.8* | nt | 28.1 | 93.6*
O=C(c1ccccc1)c1ccc(OCCCCN2CCCCC2)cc1 | 4.4 | 2.5 | 69.8* | 6.8 | -14.4 | -5.7
O=C(Oc1c(CN2CCOCC2)cc(Cl)c2cccnc12)c1ccccc1Br | -68.2 | 19.8 | -6.4 | 12.2 | 5.0 | 70.4*
O=NN(C(=O)NCc1cccnc1)C1CCCCC1 | nt | nt | 4.2 | 4.8 | 57.6* | nt
CC1=C(CC(=O)O)c2cc(F)ccc2C1=Cc1ccc(S(C)(=O)=O)cc1 | -2.4 | 83.5* | -2.9 | 1.5 | 0.4 | 2.3
O=C(NCc1cccc(Cl)c1)c1ccc(S(=O)(=O)Nc2cccc(C(F)(F)F)c2)cc1 | -3.1 | -5.5 | 32.5 | 3.9 | 55.2* | 2.8
O=C(CCCN1C(=O)S/C(=C\c2ccccc2)C1=O)NNC(=O)c1ccccc1O | -71.3 | ? | 34.6 | -22.7 | 23.9 | 71.0*
CNC(=O)C[C@@H]1CC[C@H]2[C@@H](COC[C@H](O)CN2Cc2ccc(C(F)(F)F)cc2)O1 | nt | nt | nt | -1.9 | nt | nt
Cc1ccccc1C(=O)Nc1ccc(-c2nc3ccc(C(=O)c4ccccc4)cc3[nH]2)cc1 | -1.0 | 0.6 | 70.3* | 11.9 | nt | 2.5
Cc1nnc(NC(=O)c2ccc3c(c2)OCO3)s1 | 47.4 | -12.7 | 0.9 | 3.7 | -39.0 | -47.3
CC1CCC(NC(=O)c2ccc(NS(=O)(=O)c3ccc4[nH]c(=O)[nH]c4c3)cc2)CC1 (centres undefined) | 98.0* | -2.8 | -32.5 | -32.5 | -13.5 | -94.4
Cc1ccc(-c2cc(C(=O)NC3CCCC3)no2)cc1 | 125.0* | -24.9 | 24.4 | -93.5 | -13.1 | -124.6
CC(C)c1nnc(NC(=O)c2nc(S(=O)(=O)Cc3ccc(F)cc3)ncc2Cl)s1 | -72.8 | 85.2* | 99.2* | -9.1 | 29.5 | 75.2*
CC(=O)N(C1=C(Cl)C(=O)c2ccccc2C1=O)C1CCCCC1 | nt | 24.4 | 15.4 | 8.2 | 20.8 | 86.5*
Cc1ccc(Cc2cnc(N3C(=N)SC(C)C3=O)s2)cc1 (centres undefined) | 16.1 | 6.3 | -32.5 | nt | 49.5 | -16.7
COC(=O)CCC(=O)c1oc2ccc(OC)cc2c1N | 108.5* | -9.7 | -17.1 | nt | 12.4 | -105.2
Cc1cccc(NC(=S)Nc2cccc(C)n2)n1 | 20.2 | -15.6 | -30.6 | -16.8 | -10.5 | -18.4
CO[C@@H]1CN(C)C(=O)c2cc(NS(C)(=O)=O)ccc2OC[C@@H](C)N(S(C)(=O)=O)C[C@@H]1C | nt | nt | nt | -7.1 | nt | nt
COCCN(CCOC)C(=O)c1cc2sc3ccccc3c2s1 | 32.5 | -0.4 | -29.3 | -24.4 | -61.6 | -30.1
SMILES | MITF act | LMP1 NFkB inh | TWEAK Fn14 block | LGR2 inh | TROY signal inh | TRPM1 prom inh
CN1C(=O)/C(=C/c2cccc([N+](=O)[O-])c2)C(=O)N1c1ccccc1 | nt | -8.6 | -5.1 | -0.2 | -20.1 | 16.7
CCn1cnc2cc(NCc3ccc(Br)cc3)ccc21 | nt | nt | nt | -70.1 | nt | nt
CCN1CCCC1CNC(=O)c1ccc2c(c1)NC(=O)/C(=C\c1ccccc1Cl)S2 (centres undefined) | nt | -19.8 | 0.3 | 13.4 | -4.8 | nt
COc1ccc(C(=O)/C=C/C(=O)N(Cc2ccccc2)C(C(=O)NC2CCCCC2)c2ccncc2)c(O)c1 (centres undefined) | -2.3 | -1.3 | 9.9 | -14.7 | 4.8 | -0.8
O=C1/C(=C/N(C(=O)c2ccco2)c2ccc(Cl)cc2)Sc2ccccc21 | 66.5 | -20.3 | 83.3* | nt | 60.1* | -68.7
COc1cccc(/C=N/Nc2ccc(C(=O)O)cc2)c1O | -104.4 | 83.1* | 103.3* | nt | 83.8* | 105.3*
COc1ccc(CNC(=O)c2nc(S(=O)(=O)Cc3ccccc3)ncc2Cl)cc1 | -68.4 | -6.2 | 72.8* | -1.0 | 59.2* | 67.4*
